Laboratory results published in the supplement of paper PMC11732987, “Enantioselective OTUD7B fragment discovery through chemoproteomics screening and high-throughput optimisation” (Communications Chemistry, 2025).

Columns and labels:
Assay in all cases: log2 ratio of Biotin-Ahx-Ub-VS probe labelling (fragment/DMSO); higher = less target engagement (more negative = stronger competition), active = hit call of the paper (q ≤ 0.05, log2 ratio ≤ -1)
Details in all cases: compound concentration: 200 uM; treatment time: 3 h
USP34 = USP34 (UniProt Q70CQ2)
Sequence of USP34 (Q70CQ2 whole entry, the tested form may be a part): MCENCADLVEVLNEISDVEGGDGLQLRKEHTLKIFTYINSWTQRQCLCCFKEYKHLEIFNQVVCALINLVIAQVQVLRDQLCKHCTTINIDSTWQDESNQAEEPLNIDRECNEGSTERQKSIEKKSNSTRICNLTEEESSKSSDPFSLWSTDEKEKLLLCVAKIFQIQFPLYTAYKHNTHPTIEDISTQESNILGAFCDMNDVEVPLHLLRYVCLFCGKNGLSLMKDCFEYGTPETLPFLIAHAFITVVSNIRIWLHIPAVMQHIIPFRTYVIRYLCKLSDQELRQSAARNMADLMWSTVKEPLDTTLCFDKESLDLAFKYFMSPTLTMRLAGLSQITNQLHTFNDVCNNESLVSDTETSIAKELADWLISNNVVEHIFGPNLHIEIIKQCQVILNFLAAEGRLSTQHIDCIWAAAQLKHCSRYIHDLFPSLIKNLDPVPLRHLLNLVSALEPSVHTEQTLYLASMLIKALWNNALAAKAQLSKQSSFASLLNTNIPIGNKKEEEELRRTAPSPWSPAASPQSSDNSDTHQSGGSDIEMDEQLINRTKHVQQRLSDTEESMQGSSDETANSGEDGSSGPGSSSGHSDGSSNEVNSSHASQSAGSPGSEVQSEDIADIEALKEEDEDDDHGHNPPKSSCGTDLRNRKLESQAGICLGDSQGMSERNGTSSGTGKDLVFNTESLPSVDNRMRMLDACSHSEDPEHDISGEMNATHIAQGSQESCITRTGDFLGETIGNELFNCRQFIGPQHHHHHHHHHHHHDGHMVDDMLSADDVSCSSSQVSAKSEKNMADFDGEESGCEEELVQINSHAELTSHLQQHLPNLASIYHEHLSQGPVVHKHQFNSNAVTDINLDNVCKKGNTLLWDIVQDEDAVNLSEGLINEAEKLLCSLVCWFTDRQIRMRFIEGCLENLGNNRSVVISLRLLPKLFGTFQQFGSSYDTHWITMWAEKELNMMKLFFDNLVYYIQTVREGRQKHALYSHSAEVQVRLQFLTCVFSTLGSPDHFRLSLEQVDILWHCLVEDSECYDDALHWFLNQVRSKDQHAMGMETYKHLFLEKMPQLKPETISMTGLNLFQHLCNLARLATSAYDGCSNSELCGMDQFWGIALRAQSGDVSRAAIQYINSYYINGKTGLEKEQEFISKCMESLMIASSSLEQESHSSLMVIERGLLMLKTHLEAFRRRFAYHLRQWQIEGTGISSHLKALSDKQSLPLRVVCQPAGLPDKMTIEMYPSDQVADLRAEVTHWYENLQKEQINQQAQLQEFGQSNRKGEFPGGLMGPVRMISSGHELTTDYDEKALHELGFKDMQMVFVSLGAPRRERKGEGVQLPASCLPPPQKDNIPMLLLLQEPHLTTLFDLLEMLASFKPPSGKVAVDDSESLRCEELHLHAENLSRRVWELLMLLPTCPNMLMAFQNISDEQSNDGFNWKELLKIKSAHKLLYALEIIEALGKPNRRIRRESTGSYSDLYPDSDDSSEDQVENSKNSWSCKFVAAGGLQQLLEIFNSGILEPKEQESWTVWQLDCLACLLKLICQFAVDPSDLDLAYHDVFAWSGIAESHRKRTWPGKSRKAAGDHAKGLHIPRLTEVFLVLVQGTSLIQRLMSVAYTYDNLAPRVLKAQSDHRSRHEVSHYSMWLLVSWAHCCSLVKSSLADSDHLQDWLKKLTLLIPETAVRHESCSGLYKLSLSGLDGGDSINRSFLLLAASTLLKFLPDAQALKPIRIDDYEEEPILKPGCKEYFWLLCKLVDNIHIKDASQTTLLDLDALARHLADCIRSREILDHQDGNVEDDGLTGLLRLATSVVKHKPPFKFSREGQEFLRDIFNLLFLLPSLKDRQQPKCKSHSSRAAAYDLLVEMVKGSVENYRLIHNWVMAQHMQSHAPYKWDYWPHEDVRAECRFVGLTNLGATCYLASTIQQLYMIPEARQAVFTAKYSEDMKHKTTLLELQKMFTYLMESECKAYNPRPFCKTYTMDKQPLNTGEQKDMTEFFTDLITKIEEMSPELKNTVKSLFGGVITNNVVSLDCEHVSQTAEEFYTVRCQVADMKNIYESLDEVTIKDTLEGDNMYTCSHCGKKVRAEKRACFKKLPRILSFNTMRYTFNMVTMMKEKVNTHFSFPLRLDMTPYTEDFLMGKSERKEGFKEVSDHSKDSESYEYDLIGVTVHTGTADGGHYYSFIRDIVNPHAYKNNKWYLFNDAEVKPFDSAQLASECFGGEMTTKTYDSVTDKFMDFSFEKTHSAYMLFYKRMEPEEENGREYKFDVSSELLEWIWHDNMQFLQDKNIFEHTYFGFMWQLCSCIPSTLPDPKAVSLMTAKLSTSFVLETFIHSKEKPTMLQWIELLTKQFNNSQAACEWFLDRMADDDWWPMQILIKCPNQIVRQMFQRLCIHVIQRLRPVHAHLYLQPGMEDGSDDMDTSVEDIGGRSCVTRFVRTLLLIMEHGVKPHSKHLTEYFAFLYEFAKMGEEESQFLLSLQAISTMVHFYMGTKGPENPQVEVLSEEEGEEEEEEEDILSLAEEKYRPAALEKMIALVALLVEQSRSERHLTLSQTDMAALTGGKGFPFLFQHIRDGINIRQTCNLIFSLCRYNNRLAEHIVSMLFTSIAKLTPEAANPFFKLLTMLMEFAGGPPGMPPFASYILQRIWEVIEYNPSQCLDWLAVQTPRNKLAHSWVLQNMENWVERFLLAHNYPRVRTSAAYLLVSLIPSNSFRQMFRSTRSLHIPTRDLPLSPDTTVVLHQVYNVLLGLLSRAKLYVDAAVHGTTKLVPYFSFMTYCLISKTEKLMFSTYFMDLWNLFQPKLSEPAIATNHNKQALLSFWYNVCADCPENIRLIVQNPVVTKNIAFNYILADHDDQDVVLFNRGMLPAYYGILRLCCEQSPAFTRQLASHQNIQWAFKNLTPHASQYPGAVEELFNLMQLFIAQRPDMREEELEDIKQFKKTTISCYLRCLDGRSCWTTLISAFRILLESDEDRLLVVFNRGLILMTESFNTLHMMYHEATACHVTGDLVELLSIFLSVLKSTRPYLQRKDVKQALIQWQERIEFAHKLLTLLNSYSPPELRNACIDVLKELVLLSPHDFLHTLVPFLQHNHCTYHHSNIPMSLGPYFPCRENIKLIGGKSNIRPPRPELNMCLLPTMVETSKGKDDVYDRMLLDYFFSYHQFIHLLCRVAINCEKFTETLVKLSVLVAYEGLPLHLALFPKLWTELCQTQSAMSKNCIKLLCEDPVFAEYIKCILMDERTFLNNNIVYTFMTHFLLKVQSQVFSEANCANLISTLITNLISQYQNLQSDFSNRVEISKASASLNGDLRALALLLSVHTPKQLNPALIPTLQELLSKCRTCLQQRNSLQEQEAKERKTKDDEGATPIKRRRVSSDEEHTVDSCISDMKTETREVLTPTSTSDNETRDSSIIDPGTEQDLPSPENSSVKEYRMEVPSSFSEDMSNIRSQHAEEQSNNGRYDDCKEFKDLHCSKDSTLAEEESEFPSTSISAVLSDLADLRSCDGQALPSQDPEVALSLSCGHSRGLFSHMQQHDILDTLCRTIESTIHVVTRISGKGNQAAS
In short: (§1)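 Using Biotin-Ahx-Ub-VS at 0.5 µM final for 1 h, DUBs were labelled in HEK293T lysate (495 µg per sample) that had first been treated in triplicate with fragment at 200 µM or vehicle for 3 h. NeutrAvidin enrichment, LysC and trypsin digestion and diaPASEF LC-MS/MS followed. Spectronaut label-free quantities were global-median-normalised. Values are average log2 fragment/vehicle ratios by unpaired t-test, using proteins with ≥2 unique peptides.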

USP36 = target: T1, USP36 (UniProt Q9P275)
T1 sequence (whole entry): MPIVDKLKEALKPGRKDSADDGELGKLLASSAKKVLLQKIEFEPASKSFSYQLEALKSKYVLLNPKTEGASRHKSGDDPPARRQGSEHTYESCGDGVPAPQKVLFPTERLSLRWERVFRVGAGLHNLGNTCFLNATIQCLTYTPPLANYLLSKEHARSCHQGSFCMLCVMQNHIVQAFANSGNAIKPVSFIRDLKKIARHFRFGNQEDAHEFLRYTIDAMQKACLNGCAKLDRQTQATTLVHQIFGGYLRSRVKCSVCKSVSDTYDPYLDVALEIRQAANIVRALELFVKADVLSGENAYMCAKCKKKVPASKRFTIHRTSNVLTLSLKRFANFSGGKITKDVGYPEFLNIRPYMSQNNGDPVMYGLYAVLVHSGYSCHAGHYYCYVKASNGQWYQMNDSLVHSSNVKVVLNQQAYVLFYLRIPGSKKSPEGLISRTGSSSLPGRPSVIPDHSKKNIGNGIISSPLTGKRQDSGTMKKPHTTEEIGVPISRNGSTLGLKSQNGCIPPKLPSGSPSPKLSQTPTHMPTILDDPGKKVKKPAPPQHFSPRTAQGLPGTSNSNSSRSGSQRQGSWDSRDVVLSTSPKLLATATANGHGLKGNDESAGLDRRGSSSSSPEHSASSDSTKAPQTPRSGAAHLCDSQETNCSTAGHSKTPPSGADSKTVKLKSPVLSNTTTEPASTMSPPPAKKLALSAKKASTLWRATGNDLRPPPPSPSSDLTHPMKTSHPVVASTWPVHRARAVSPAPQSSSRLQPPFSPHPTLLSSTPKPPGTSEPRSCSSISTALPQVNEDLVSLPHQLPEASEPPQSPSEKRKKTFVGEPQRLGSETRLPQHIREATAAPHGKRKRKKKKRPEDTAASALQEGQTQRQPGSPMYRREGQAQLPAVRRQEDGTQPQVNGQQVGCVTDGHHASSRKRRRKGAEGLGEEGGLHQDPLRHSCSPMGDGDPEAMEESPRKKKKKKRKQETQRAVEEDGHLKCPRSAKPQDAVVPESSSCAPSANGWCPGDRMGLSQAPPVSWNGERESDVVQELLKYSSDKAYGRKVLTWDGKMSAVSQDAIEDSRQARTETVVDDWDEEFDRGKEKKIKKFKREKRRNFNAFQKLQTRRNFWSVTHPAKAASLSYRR
In short: as §1

USP38 = target: T2, USP38 (UniProt Q8NB14)
T2 sequence (whole entry): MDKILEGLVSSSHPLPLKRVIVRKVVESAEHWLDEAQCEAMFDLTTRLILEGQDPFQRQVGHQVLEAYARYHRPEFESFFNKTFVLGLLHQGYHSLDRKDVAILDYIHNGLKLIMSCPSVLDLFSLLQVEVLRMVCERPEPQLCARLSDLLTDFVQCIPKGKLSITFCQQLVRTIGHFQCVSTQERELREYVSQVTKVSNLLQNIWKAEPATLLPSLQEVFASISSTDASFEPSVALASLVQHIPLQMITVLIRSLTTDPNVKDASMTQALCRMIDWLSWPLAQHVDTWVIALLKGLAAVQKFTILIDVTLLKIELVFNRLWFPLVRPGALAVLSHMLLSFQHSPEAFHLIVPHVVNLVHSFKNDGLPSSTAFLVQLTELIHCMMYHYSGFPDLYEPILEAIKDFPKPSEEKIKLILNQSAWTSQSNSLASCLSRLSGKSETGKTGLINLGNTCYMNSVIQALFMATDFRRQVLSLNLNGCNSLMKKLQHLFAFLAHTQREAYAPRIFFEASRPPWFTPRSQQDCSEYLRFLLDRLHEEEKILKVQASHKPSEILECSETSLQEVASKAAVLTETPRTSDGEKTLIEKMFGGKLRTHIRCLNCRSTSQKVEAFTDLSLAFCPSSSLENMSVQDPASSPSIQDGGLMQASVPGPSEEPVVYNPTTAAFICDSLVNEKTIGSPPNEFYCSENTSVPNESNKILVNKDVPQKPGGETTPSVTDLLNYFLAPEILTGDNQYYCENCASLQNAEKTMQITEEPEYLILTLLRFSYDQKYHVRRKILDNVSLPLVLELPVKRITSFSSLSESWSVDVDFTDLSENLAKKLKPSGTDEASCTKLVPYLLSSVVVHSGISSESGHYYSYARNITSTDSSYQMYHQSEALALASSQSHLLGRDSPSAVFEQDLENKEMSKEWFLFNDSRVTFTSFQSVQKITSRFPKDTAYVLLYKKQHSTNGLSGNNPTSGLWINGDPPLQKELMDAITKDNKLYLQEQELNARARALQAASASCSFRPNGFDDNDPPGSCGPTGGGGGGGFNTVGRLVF
In short: as §1

USP39 = target: T3, USP39 (UniProt Q53GS9)
T3 sequence (whole entry): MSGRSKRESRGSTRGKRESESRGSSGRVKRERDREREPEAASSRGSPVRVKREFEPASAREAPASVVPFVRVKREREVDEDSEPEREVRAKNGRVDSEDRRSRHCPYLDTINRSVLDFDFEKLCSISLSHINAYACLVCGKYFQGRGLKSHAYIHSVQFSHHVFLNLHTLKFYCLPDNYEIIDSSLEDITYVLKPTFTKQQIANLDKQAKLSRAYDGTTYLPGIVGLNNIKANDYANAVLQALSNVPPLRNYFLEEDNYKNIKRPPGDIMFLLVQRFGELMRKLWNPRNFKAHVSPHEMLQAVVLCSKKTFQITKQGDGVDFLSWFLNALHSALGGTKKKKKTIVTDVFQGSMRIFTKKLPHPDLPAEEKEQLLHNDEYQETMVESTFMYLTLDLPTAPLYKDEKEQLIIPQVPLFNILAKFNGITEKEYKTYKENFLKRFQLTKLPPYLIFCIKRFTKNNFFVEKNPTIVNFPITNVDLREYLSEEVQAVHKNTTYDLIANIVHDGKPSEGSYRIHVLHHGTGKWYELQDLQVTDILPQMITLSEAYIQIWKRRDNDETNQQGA
In short: as §1

USP4 = target: T4, USP4 (UniProt Q13107)
T4 sequence (whole entry): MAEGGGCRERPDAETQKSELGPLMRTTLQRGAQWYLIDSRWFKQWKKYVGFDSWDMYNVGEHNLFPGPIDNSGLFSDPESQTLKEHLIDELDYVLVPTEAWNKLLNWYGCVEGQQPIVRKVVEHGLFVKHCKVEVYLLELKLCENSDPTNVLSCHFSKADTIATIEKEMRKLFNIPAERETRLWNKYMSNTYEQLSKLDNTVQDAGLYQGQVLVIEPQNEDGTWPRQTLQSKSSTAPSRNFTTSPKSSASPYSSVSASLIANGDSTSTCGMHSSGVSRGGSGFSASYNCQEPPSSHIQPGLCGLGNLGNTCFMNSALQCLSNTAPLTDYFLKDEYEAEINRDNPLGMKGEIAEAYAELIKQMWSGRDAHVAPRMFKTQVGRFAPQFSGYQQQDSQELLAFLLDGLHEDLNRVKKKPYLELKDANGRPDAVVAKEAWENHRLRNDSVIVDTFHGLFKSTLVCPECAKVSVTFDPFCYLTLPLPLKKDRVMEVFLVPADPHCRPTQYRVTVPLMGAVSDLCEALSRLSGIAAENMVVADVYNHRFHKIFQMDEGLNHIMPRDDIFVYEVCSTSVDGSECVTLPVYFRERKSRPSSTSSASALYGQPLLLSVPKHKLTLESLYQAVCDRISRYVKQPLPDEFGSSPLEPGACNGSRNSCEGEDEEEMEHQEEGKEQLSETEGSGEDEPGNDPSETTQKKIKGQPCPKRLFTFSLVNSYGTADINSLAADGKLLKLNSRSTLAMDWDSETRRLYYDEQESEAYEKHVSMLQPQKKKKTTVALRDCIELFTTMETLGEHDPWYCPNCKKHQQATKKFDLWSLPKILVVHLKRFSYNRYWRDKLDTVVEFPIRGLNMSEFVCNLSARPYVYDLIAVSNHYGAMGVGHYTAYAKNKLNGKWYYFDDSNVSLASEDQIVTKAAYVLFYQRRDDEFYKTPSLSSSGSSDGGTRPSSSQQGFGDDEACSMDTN
In short: as §1

Measured: log2 ratio of Biotin-Ahx-Ub-VS probe labelling

Cc1ncc2c(n1)CCN(C(=O)CCl)C2
inactive: USP34 -0.14 | USP36 -0.0392 | USP38 -0.067 | USP39 0.0209 | USP4 -0.35
